From PubChem
G9a block = blocks human histone lysine methyltransferase G9a; Q96KQ7; G9a H3K9 monomethylation, AlphaScreen, 2 h; Potency, µM (titrated, usually from 102 µM), without a hit: at the highest dose activity, negative = inhibition, usual class: inhibitors; 350,000 compounds, 8.8% hits; note: potency is the fitted concentration of half-maximal effect; % is set by controls: 0 for no effect and ±100 for the full control effect; nearly all actives have a fitted effect of over 75% in size
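Readings reflect AlphaScreen signal from monomethyl-H3K9 antibody detection. HMT at 20 nM; substrate b-H3K9 500 nM; cofactor SAM 20 uM; 2 h RT reaction; compounds tested as titrations in qHTS with 15 min preincubation.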
CtBP-E1A blk = CtBP/E1A binding inhibition. 340,000 compounds, 0.49% hits. activity change, % (concentration not given with the values). AlphaScreen GST-E1A/His-CtBP binding, 1536-well; stronger effect = lower value. AID 651724; in the data active = activity change below about -65%; inconclusive = mostly about -30% to -63%; note: % is set by controls: 0 for no effect and ±100 for the full control effect
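AlphaScreen with 125 nM GST-E1A and 125 nM His-CtBP (5X stocks) in Tris pH 8.0, 300 mM NaCl, BSA, Tween 20, TCEP. Compounds preincubated 2 h at 37 deg C, then glutathione donor/nickel acceptor beads added for 1 h at 37 deg C in dark.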
JMJD2A Tudor inh = inhibitors of human JMJD2A Tudor domain | 390,000 compounds, 4.4% hits | AID 504339 | O75164 | Potency, µM (top dose mostly 114 µM), for inactives: at the top dose activity change, negative = inhibition, usual class: inhibitors | AlphaScreen JMJD2A-Tudor / H3K4me3 peptide binding; note: potency is the fitted concentration of half-maximal effect; % is set by controls: 0 for no effect and ±100 for the full control effect; nearly all actives have a fitted effect of over 50% in size
HP1b binding inh = blocks HP1-beta chromodomain binding to methylated histone tails; P83916; AlphaScreen HP1-beta / biotin-H3K9me3 peptide binding; Potency, µM (doses to about 114 µM), for inactives: at the top dose activity change, negative = inhibition, usual class: inhibitors; 390,000 compounds, 0.56% hits; note: potency is the fitted concentration of half-maximal effect; nearly all actives have a fitted effect of over 70% in size
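Compound inhibition of the preformed complex between 50 nM HP1-beta and 50 nM biotinylated H3K9me3 peptide was read by AlphaScreen. Buffer was PBS pH 7.4 with 0.01% Tween-20. Incubations ran 30 min at room temperature, with 10 ug/mL donor/acceptor beads.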
BAZ2B inh = BAZ2B (human) inhibition; Q9UIF8; AlphaScreen BAZ2B-H3K14Ac peptide displacement; Potency, µM (highest dose often 114 µM), for inactives: at the top dose activity change, negative = inhibition, actives largely listed as inhibitors; 360,000 compounds, 4.4% hits; note: potency is the fitted concentration of half-maximal effect; % is set by controls: 0 for no effect and ±100 for the full control effect; nearly all actives have a fitted effect of over 60% in size
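BAZ2B 50 nM plus b-H3(5-23)K14Ac 50 nM, PBS pH 7.4/0.01% Tween-20, 30 min RT; compound added (max 110 uM), 30 min RT; streptavidin donor/Ni-chelate acceptor beads 10 ug/mL final, 20 min dark; AlphaScreen read.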
Six1-Eya2 blk = Six1/Eya2 interaction inhibition. Q15475+O00167. AlphaScreen GST-Six1/His-Eya2 binding, biochemical; stronger effect = lower value. activity change, % (test concentration not listed). 360,000 compounds, 0.56% hits; in the data active = activity change below about -65%; inconclusive = mostly about -30% to -63%; note: % is set by controls: 0 for no effect and ±100 for the full control effect
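AlphaScreen with GST-Six1 and His-Eya2 (5X mix: 250 nM and 500 nM), glutathione donor and nickel acceptor beads; buffer 50 mM Tris pH 8.0, 300 mM NaCl, 1 mM TCEP; 1 h at 37 C in the dark.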
An asterisk follows results filed as active; u = inconclusive; x = no result given; ! = repeats disagree; [ ] = another dose, or the depositor's remark. A selection: hits, their analogues and other compounds. The true share with any hit is near 10%. Unless noted, calls come from the whole dose curve; as a rule, active = well fitted inhibition curve with a large enough effect; inconclusive = small, poorly fitted or top-dose-only effect; inactive = no such curve, though single readings can be large or run the other way.

SMILES | G9a block | CtBP-E1A blk | JMJD2A Tudor inh | HP1b binding inh | BAZ2B inh | Six1-Eya2 blk
C/C=C(\C)C(=O)N1CC2(CC(c3cccc(NC(=O)CC(c4ccccc4)c4ccccc4)c3)=NO2)C[C@H]1C(N)=O (stereo partly specified) | 14.1%[12.7 µM] | x | x | x | u | x
CCOc1ccccc1-n1nnnc1SCC(=O)NCC1(N2CCOCC2)CCCCC1 | -4.3%[2.33 µM] | 16.3 | -16.7% | 46.0% | -4.4% | 7.6
COCCn1c(=O)c(-c2cn(C)c3ccccc23)nc2cnc(Oc3ccccc3)nc21 | -2.2%[12.7 µM] | x | x | x | x | x
CC(Sc1nc2ccccc2s1)C(=O)Nc1ccc2c(c1)OCO2 (stereo unspecified) | 1.78µM* | 1.7 | 8.4% | 34.7% | -10.1% | -21.1
CC(=O)Nc1ccc(Cl)c(C(N)=O)c1 | 3.8%[12.7 µM] | 0.6 | -6.3% | 26.1% | -0.9% | 3.9
COc1ccccc1N1CCN(/N=C/c2ccccc2C(=O)O)CC1 | x | 6.6 | -5.6% | 44.3% | 1.3% | -8.0
CCc1ccc(N2CC(c3nnc(NC(=O)c4ccco4)s3)CC2=O)cc1 (stereo unspecified) | 14.1µM* | x | -14.2% | 10.6% | -18.9% | x
NC(=S)N/N=C/c1coc2ccc(F)cc2c1=O | 6.1% | -0.9 | -21.2% | 10.6% | 10.4% | 7.2
O=C(Nc1ccccc1C(F)(F)F)c1cc2nc(-c3ccccc3)cc(-c3ccccc3)n2n1 | 23.4%[59 µM] | x | 8.5% | 48.6% | 2.0% | x
O=c1c2ccccc2c(C=NC2CCN(Cc3ccccc3)CC2)c(O)n1Cc1ccc2c(c1)OCO2 | 8.91µM* | x | x | x | 8.91µM* | x
CCn1c(C)[n+](CC)c2ccc(C(=O)N(C)c3ccccc3)cc21 | 35.5µM* | x | -0.6% | 30.1% | -27.1% | 4.3
COC(=O)Cc1c(C)c2ccc3c(c2oc1=O)CN(Cc1ccccc1Cl)CO3 | -26.3%[59 µM] | x | u | 34.2% | -34.0% | x
COc1ccc2nc(SC(C)C(=O)NC3CCCC3)[nH]c2c1 (stereo unspecified) | -29.9% | 8.1 | 3.6% | 31.1% | -3.4% | -4.2
Cc1csc2nc(COC(=O)c3ccc(Cl)c([N+](=O)[O-])c3)cc(=O)n12 | -7.3%[59 µM] | 0.9 | 28.2µM* | -21.0%[57 µM] | 1.7% | 0.8
CCCOC1OC(=O)c2c1ccc(OC)c2OC (stereo unspecified) | -2.6%[59 µM] | 16.3 | 2.8% | 24.4% | 0.8% | 2.5
COc1cccc(CNC(=O)Cc2c(C)c3ccc(OC)c(C)c3oc2=O)c1 | 4.6%[59 µM] | x | -18.4% | 47.5% | -2.3% | x
COc1ccc(Nc2cccccc2=O)cc1 | u | -2.3 | u | -3.3% | -36.3% | -11.8
Cc1cccc(N=C2NC(=O)/C(=C/c3cccn3C)S2)c1C | u | -14.7 | u | -15.9% | 31.6µM* | -27.9
Cc1ccc2c(c1)c1c(n2CC(O)CN2CCC(C)CC2)CCCC1 (stereo unspecified) | u | x | 39.8µM* | -24.7%[57 µM] | u | u
COc1ccccc1OCCNC(=O)CC(NC(C)=O)c1ccccc1 (stereo unspecified) | 79.4µM* | 8.6 | 2.8% | 32.9% | -24.7% | 4.5
O=C(CSc1ccsc1[N+](=O)[O-])NCCc1ccc(Cl)cc1 | 15.1%[59 µM] | 0.8 | -11.4% | 20.5% | -6.8% | 7.0
CCCC(=O)NC(c1ccc(C(C)C)cc1)c1ccc2cccnc2c1O (stereo unspecified) | 75.6% | -65.1* | -20.5% | 52.8% | -23.0% | u
Cc1ccc(NS(=O)(=O)c2c(C)[nH]c(C)c2C(=O)N2CCCCC2)c(Br)c1 | 18.5%[59 µM] | 5.3 | -7.6% | 34.3% | -25.1% | -0.4
C=CCn1c(SC(C)C#N)nc2ccccc2c1=O (stereo unspecified) | x | x | -8.5%[57.1 µM] | 23.3%[57 µM] | x | x
Cc1cccc(NC(=S)N/N=C/c2cccc(O)c2)c1C | 1.3% | -2.4 | -13.0% | 18.7% | -29.3% | -1.6
SMILES | G9a block | CtBP-E1A blk | JMJD2A Tudor inh | HP1b binding inh | BAZ2B inh | Six1-Eya2 blk
COc1cccc(CNCCO)c1OCc1ccccc1Cl | 12.4%[59 µM] | 10.1 | 0.0% | 24.7% | 4.7% | 2.6
NC(=O)c1ccc[n+]([C@H]2O[C@@H](COP(=O)([O-])OP(=O)(O)OC[C@H]3O[C@@H](n4cnc5c(N)ncnc54)[C@H](O)[C@@H]3O)[C@H](O)[C@@H]2O)c1 | -24.8%[12.7 µM] | 81.1 | 79.4µM* | 22.7% | 35.5µM* | -0.1
C[C@H](NC(=O)/C(C#N)=C/c1ccc(O)c(O)c1)c1ccccc1 | 7.94µM* | x | x | x | x | x
CN(C)CCCN1C(=O)C(O)=C(C(=O)c2cc3ccccc3o2)C1c1ccccc1 (stereo unspecified) | 14.1µM* | 4.6 | -24.0%[11.4 µM] | 55.8% | u | -2.0
Cc1ccc(C(=O)NN2C(=O)c3ccc(S(=O)(=O)c4ccc(C(=O)O)cc4)cc3C2=O)cc1 | u | -4.9 | 15.8µM* | 3.1% | -2.5% | -4.9
COc1cc2cnc(-c3cccnc3)cc2cc1OC | x | -18.8 | -15.7% | 30.1% | x | -22.9
O=C(Nc1cccc(-c2ccc(N3CCCCC3)nn2)c1)c1ccc(Br)o1 | 28.2µM* | -15.7 | -15.2% | 7.0% | -6.2% | -28.5
CC(C)c1ccc(NC2CCCN(C(=O)c3ccoc3)C2)cc1 (stereo unspecified) | 44.7µM* | x | u | -10.4% | u | -5.6
Cc1ccc(S(=O)(=O)c2ccccc2)cc1S | 3.55µM* | x | x | x | 3.8% | x
Cc1ccc(Oc2c(C(F)(F)F)oc3c(CN4CCCCC4C)c(O)ccc3c2=O)cc1 (stereo unspecified) | -0.9%[59 µM] | x | 4.5% | 19.4% | -0.8% | x
CCc1ccccc1NC(=O)CSc1ncc(S(=O)(=O)c2ccccc2)c(N)n1 | 12.6µM* | x | -21.5% | 7.7% | 1.2% | x
